# Assay results published in PubChem BioAssay AID1159580 (chemical genetic matrix, 2015).
# The whole screen tested about 5,500 compounds, of which about 2,000 (36%) were called active. About 18% were inconclusive and are not listed. The list shows a part of the results. Unmarked numbers belong to inactive results. No stated cut-off is given here; in the data, active means normalized growth mostly below about 0.91 (no sharp cut-off); inconclusive means no clear call, values can overlap the other calls; inactive means mostly above about 0.92.
# Experiment: chemical genetic growth profiling, strain panel (AID 1159580);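 further: tested at 20 µM; growth read once vehicle control cultures reached saturation at 30 °C; 1 = growth at the plate median or of vehicle wells; lower values mean less growth of the strain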
# Conditions: growth OD
# [1] = S. cerevisiae deletion strains, locus YAL013W, strain DEP1, active compounds read low
# [2] = S. cerevisiae deletion strains, locus YBR229C, strain ROT2, active compounds read low
# [3] = S. cerevisiae deletion strains, locus YCL061C, strain MRC1, active compounds read low
# [4] = S. cerevisiae deletion strains, locus YDL101C, strain DUN1, active compounds read low
# [5] = S. cerevisiae deletion strains, locus YDL134C, strain PPH21, active compounds read low
# [6] = S. cerevisiae deletion strains, locus YDR150W, strain NUM1, active compounds read low
# [7] = S. cerevisiae deletion strains, locus YEL061C, strain CIN8, active compounds read low
# [8] = S. cerevisiae deletion strains, locus YGR078C, strain PAC10, active compounds read low
# [9] = S. cerevisiae deletion strains, locus YHR030C, strain SLT2, active compounds read low
# [10] = S. cerevisiae deletion strains, locus YHR087W, strain rtc3, active compounds read low
# [11] = S. cerevisiae deletion strains, locus YJL187C, strain SWE1, active compounds read low
# [12] = S. cerevisiae deletion strains, locus YJR043C, strain POL32, active compounds read low
# [13] = S. cerevisiae deletion strains, locus YJR075W, strain HOC1, active compounds read low
# [14] = S. cerevisiae deletion strains, locus YKL190W, strain CNB1, active compounds read low
# [15] = S. cerevisiae deletion strains, locus YLR039C, strain RIC1, active compounds read low
# [16] = S. cerevisiae deletion strains, locus YLR058C, strain SHM2 (second series), active compounds read low
# [17] = S. cerevisiae deletion strains, locus YLR085C, strain ARP6, active compounds read low
# [18] = S. cerevisiae deletion strains, locus YLR262C, strain YPT6, active compounds read low
# [19] = S. cerevisiae deletion strains, locus YML094W, strain GIM5, active compounds read low
# [20] = S. cerevisiae deletion strains, locus YMR219W, strain ESC1, active compounds read low
# [21] = S. cerevisiae deletion strains, locus YMR263W, strain SAP30, active compounds read low
# [22] = S. cerevisiae deletion strains, locus YNL153C, strain GIM3, active compounds read low
# [23] = S. cerevisiae deletion strains, locus YNL298W, strain CLA4 (second series), active compounds read low
# [24] = S. cerevisiae deletion strains, locus YNL322C, strain KRE1, active compounds read low
# [25] = S. cerevisiae deletion strains, locus YNR030W, strain Alg12, active compounds read low
# [26] = S. cerevisiae deletion strains, locus YOL006C, strain TOP1, active compounds read low
# [27] = S. cerevisiae deletion strains, locus YPL055C, strain LGE1, active compounds read low
# [28] = S. cerevisiae deletion strains, locus YPL241C, strain CIN2, active compounds read low
# [29] = S. cerevisiae deletion strains, locus YPR135W, strain CTF4, active compounds read low
# [30] = S. cerevisiae strains, strain wild type, active compounds read low
# [31] = S. cerevisiae deletion strains, locus YMR307W, strain GAS1, active compounds read low
compound,measurement,setting,value
COc1cc([N+](=O)[O-])c(OC)cc1SCC(=O)NNC(=O)c1cc(OC)c(OC)c(OC)c1,normalized growth,[1],0.982
same,normalized growth,[2],1.01
same,normalized growth,[3],0.981
same,normalized growth,[4],0.968
same,normalized growth,[5],0.991
same,normalized growth,[6],0.942
same,normalized growth,[7],0.941
same,normalized growth,[8],0.978
same,normalized growth,"S. cerevisiae deletion strains, locus YGR229C, strain SMI1, active compounds read low",1.01
same,normalized growth,[9],0.963
same,normalized growth,[10],1.03
same,normalized growth,[11],1.01
same,normalized growth,[12],0.983
same,normalized growth,[13],1.01
same,normalized growth,[14],0.999
same,normalized growth,[15],0.974
same,normalized growth,[16],0.999
same,normalized growth,[17],0.946
same,normalized growth,[18],1.04
same,normalized growth,[19],1.01
same,normalized growth,[20],1.01
same,normalized growth,[21],0.987
same,normalized growth,[22],0.988
same,normalized growth,[23],0.937
same,normalized growth,[24],0.98
same,normalized growth,[25],0.999
same,normalized growth,[26],0.931
same,normalized growth,[27],1.01
same,normalized growth,[28],0.939
same,normalized growth,[29],0.904
same,normalized growth,[30],1.02
COC(=O)Cc1cc(OC)c(OC)cc1[N+](=O)[O-],normalized growth,[1],1.01
same,normalized growth,[2],0.998
same,normalized growth,[3],1.02
same,normalized growth,[4],1.01
same,normalized growth,[6],1.01
same,normalized growth,[7],0.953
same,normalized growth,[8],1.03
same,normalized growth,[9],1.07
same,normalized growth,[10],1.1 [resistant] (active)
same,normalized growth,[11],0.983
same,normalized growth,[12],1
same,normalized growth,[13],0.997
same,normalized growth,[14],0.978
same,normalized growth,[15],1.16
same,normalized growth,[16],0.991
same,normalized growth,[17],0.982
same,normalized growth,[18],1.15
same,normalized growth,[19],0.997
same,normalized growth,[20],1
same,normalized growth,[21],1
same,normalized growth,[22],1.01
same,normalized growth,[23],0.977
same,normalized growth,[24],1.01
same,normalized growth,[25],0.985
same,normalized growth,[26],0.977
same,normalized growth,[27],0.974
same,normalized growth,[28],1.01
same,normalized growth,[29],1.03
same,normalized growth,[30],0.972
COc1ccc([N+](=O)[O-])c(OC)c1C(N)=O,normalized growth,[1],1.02
same,normalized growth,[2],1.03
same,normalized growth,[3],1.06
same,normalized growth,[4],1.06
same,normalized growth,[6],1.04
same,normalized growth,[7],0.995
same,normalized growth,[8],1.04
same,normalized growth,[9],1.11
same,normalized growth,[10],0.964
same,normalized growth,[11],1.02
same,normalized growth,[12],1.06
same,normalized growth,[13],1.02
same,normalized growth,[15],1.03
same,normalized growth,[16],0.997
same,normalized growth,[17],1.03
same,normalized growth,[18],0.989
same,normalized growth,[19],0.98
same,normalized growth,[20],1.02
same,normalized growth,[21],1.02
same,normalized growth,[22],1.04
same,normalized growth,[23],1.02
same,normalized growth,[24],1.01
same,normalized growth,[25],1.03
same,normalized growth,[27],1.01
same,normalized growth,[28],1.02
same,normalized growth,[29],1.12
c1ccc(-c2ncc3ccccn23)cc1,normalized growth,[1],1.01
same,normalized growth,[2],0.988
same,normalized growth,[3],0.985
same,normalized growth,[4],0.975
same,normalized growth,[5],0.967
same,normalized growth,[6],0.974
same,normalized growth,[7],0.989
same,normalized growth,[8],0.998
same,normalized growth,[9],0.843
same,normalized growth,[10],0.999
same,normalized growth,[12],0.99
same,normalized growth,[13],1.03
same,normalized growth,[14],0.996
same,normalized growth,[15],0.786 (active)
same,normalized growth,[16],0.991
same,normalized growth,[17],0.9
same,normalized growth,[18],0.926
same,normalized growth,[19],0.936
same,normalized growth,[20],1.01
same,normalized growth,[21],0.971
same,normalized growth,[31],0.711
same,normalized growth,[22],0.979
same,normalized growth,[23],0.95
same,normalized growth,[24],1.01
same,normalized growth,[25],0.981
same,normalized growth,[26],0.461 (active)
same,normalized growth,[27],1.03
same,normalized growth,[28],0.928
same,normalized growth,[29],0.753
O=[N+]([O-])c1cnc2ccccn12,normalized growth,[1],1.02
same,normalized growth,[2],1.01
same,normalized growth,[4],1
same,normalized growth,[5],1.03
same,normalized growth,[6],0.964
same,normalized growth,[7],1
same,normalized growth,[8],1.01
same,normalized growth,[9],1.08
same,normalized growth,[10],1.01
same,normalized growth,[11],0.992
same,normalized growth,[12],1.02
same,normalized growth,[13],1.03
same,normalized growth,[14],1.02
same,normalized growth,[15],1.05
same,normalized growth,[16],1.01
same,normalized growth,[17],1.01
same,normalized growth,[18],1.09
same,normalized growth,[19],0.995
same,normalized growth,[20],1.01
same,normalized growth,[21],1.02
same,normalized growth,[31],1.1
same,normalized growth,[22],1.03
same,normalized growth,[23],1.08
same,normalized growth,[24],1.02
same,normalized growth,[25],1.02
same,normalized growth,[27],1.02
same,normalized growth,[28],1.02
same,normalized growth,[29],1.11
